Data as given in PubChem BioAssay (NCATS).
“And” between values parts separate entries of the source, which are not always exact repeats. Identical values can stand only once. Records with an inconclusive call do not appear. A call without a number means that no potency is given here. A structure can be active in one record and inactive in another. The source made the active and inactive calls. Unless noted, the call rests on the fitted dose curve; in most records, active means well fitted curve in the direction sought with a large enough effect in the repeat runs; inconclusive means weak or mixed curves; inactive means no such curve, though single readings can be large; an effect the other way counts as inactive or inconclusive.

Tests used:
[1] = A High-Content qHTS Against Drug Library for the Identification of Small Molecules that Inhibit DYT1 Early Onset Primary Dystonia-Associated Cell Pathology (AID 1645839; calls by dose curve)
Procedure, shortened: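 High-content imaging quantified EGFP-TorsinA mislocalization in HEK293-derived cells inducibly expressing DYT1 mutant torsinA, after 48 h exposure to compound given together with tetracycline induction. Cell count served as a toxicity channel alongside %pathology.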

[2] = target: Cytochrome P450 2D6 (Homo sapiens) (UniProt P10635); experiment: Cytochrome P450 family 2 subfamily D member 6 (CYP2D6) small molecule antagonists: luciferase biochemical (cell-free) qHTS assay (AID 1645840); further: nearly all actives have a fitted effect of over 55% in size; further: potency means the concentration at half of the fitted maximal effect
Procedure, shortened: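 P450-Glo CYP2D6 system: proluciferin substrate converted by enzyme to luciferin, read by luminescence proportional to activity. Enzyme-substrate mix with compound 10 min at room temperature, then NADPH regeneration 1 h before detection reagent.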

[3] = target: Cytochrome P450 2C9 (Homo sapiens) (UniProt P11712); experiment: Cytochrome P450 family 2 subfamily C member 9 (CYP2C9) small molecule antagonists: luciferase biochemical (cell-free) qHTS assay (AID 1645842); further: nearly all actives have a fitted effect of over 55% in size; further: potency means the concentration at half of the fitted maximal effect
Procedure, shortened: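 P450-Glo CYP2C9 system: proluciferin substrate with enzyme in mix containing 0.4% BSA, 10 min at room temperature, then NADPH regeneration solution added and incubated 1 h at 37C. Detection reagent stopped reaction; luminescence read after 20 min as RLU.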

Papain (Carica papaya) = Papain (Carica papaya) (UniProt P00784); experiment: Primary qHTS assay for inhibitors of the protease papain (AID 1645873; active means well fitted curve in the direction sought with a large enough effect; an effect the other way counts as inactive or inconclusive;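 further: papain turnover of Z-FR-AMC read as the AMC fluorescence gain over 10 min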)
[4] = Cytotoxicity counterscreen for inhibitors of SARS-CoV-2 cell entry (AID 1645845; calls by dose curve; further: nearly all actives have a fitted effect of over 50% in size)
Procedure, shortened: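 ATP-content luminescence (ATPLite 1step, 15 min RT) read after 48 h compound exposure of Expi293F cells stably expressing human ACE2; normalized to cells-only wells and media-only wells.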

[5] = Primary qHTS to identify inhibitors of SARS-CoV-2 cell entry (AID 1645846; calls by dose curve; further: nearly all actives have a fitted effect of over 45% in size); settings: activity change, negative = inhibition: at 57.1 µM (top of the series) unless noted
Procedure, shortened: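 HEK293-ACE2 (Expi293F, stable hACE2), 1500 cells/well, o/n 37C; cpd 23 nL pin, 1 h; MLV-PP w/ SARS-CoV-2-S (Wuhan-Hu-1, Δ19 C-term); 48 h 37C; Bright-Glo luminescence; normalized vs S-PP and bald PP.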

[6] = Primary qHTS for inhibitors of nuclear receptor binding SET domain protein 2 (NSD2) in an isogenic RCH-ACV NSD2 p.E1099K mutant (9B) (AID 1645876; active means well fitted curve in the direction sought with a large enough effect; an effect the other way counts as inactive or inconclusive; further: nearly all actives have a fitted effect of over 70% in size; further: potency means the concentration at half of the fitted maximal effect)
[7] = target: Cytochrome P450 3A4 (Homo sapiens) (UniProt P08684); experiment: Cytochrome P450 family 3 subfamily A member 4 (CYP3A4) small molecule antagonists: luciferase qHTS assay (AID 1645841); further: nearly all actives have a fitted effect of over 45% in size
Procedure, shortened: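 Luminescent CYP3A4 activity readout: compounds plus enzyme-substrate mix 10 min at room temperature, reaction started with NADPH regenerating system for 1 h, stopped with detection reagent, read after 20 min. Ketoconazole served as control.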

[8] = VSVG counterscreen qHTS to identify inhibitors of SARS-CoV-2 cell entry (AID 1645847; calls by dose curve; further: potency means the concentration at half of the fitted maximal effect; nearly all actives have a fitted effect of over 65% in size)
Procedure, shortened: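 Expi293F/hACE2 cells, overnight plating; cpd 1 h, 37C/5% CO2; + VSV-G PP (MLV pseudotyping), 48 h; supernatant removed, Bright-Glo luciferase read. Norm: VSV-G PP and bald PP wells.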

[9] = target: N-terminal Xaa-Pro-Lys N-methyltransferase 1 (Homo sapiens) (UniProt Q9BV86); experiment: Confirmatory qHTS for Inhibitors of N-terminal methyltransferase 1 (NTMT1): MTaseGlo Assay (AID 1645874; active means well fitted curve in the direction sought with a large enough effect; an effect the other way counts as inactive or inconclusive;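 further: luminescence from SAH made as NTMT1 methylates SPKRIA peptide using SAM; nearly all actives have a fitted effect of over 65% in size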)
Procedure, shortened: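 SPKRIA peptide at 1 uM was methylated by 125 nM NTMT1 using 100 uM SAM over 30 min at room temperature, following a 15 min compound preincubation. Product SAH was detected luminescently.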

Cytochrome P450 2C9 (Homo sapiens), sequence (P11712 whole entry, looked up): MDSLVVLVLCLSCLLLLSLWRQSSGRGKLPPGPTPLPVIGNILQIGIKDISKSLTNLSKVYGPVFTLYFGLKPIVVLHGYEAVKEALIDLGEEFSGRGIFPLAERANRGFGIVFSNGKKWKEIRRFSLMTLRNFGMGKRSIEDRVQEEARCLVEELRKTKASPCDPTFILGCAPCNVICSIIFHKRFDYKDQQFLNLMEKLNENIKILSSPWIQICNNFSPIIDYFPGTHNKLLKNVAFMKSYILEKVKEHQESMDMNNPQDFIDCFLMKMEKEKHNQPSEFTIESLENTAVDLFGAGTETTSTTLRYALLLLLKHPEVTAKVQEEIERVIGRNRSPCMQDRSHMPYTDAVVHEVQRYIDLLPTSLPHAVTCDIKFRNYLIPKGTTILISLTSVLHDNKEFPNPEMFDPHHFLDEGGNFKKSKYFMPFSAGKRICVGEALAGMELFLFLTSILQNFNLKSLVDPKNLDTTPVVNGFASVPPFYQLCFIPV
Cytochrome P450 3A4 (Homo sapiens), sequence (P08684 whole entry, looked up): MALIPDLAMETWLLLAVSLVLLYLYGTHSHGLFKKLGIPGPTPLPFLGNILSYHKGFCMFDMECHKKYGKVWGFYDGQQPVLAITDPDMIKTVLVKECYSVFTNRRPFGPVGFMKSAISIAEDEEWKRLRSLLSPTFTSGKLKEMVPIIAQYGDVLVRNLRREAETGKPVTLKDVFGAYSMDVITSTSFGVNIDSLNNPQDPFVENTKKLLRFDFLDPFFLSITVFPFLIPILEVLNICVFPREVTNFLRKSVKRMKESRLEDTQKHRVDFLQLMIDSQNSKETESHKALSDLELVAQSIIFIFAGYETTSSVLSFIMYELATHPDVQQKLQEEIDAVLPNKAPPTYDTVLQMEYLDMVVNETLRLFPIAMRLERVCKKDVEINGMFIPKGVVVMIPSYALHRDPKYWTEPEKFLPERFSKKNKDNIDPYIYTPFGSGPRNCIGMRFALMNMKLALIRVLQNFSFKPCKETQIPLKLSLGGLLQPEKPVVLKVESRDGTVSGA
Papain (Carica papaya), sequence (P00784 whole entry, looked up): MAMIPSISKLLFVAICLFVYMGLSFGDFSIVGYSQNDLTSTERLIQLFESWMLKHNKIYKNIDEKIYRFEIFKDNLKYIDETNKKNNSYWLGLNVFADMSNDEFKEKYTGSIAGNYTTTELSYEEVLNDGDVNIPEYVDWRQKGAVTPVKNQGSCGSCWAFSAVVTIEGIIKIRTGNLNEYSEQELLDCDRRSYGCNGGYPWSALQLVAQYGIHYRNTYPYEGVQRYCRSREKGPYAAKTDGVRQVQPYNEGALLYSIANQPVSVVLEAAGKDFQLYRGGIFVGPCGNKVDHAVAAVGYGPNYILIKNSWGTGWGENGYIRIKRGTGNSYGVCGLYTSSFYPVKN
Cytochrome P450 2D6 (Homo sapiens), sequence (P10635 whole entry, looked up): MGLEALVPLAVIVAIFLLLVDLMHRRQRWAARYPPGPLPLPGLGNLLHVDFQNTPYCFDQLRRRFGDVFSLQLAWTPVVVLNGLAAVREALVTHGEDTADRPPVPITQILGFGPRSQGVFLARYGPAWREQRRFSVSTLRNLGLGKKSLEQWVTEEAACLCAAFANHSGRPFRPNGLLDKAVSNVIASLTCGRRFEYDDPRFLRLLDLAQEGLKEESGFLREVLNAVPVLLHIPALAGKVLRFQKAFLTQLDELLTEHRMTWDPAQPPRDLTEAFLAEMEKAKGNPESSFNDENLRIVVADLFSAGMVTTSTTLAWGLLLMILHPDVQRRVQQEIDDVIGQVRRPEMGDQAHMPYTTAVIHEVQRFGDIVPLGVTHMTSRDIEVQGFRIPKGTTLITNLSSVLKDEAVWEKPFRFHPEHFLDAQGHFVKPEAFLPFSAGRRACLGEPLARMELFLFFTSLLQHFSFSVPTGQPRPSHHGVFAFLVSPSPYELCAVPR
N-terminal Xaa-Pro-Lys N-methyltransferase 1 (Homo sapiens), sequence (Q9BV86 whole entry, looked up): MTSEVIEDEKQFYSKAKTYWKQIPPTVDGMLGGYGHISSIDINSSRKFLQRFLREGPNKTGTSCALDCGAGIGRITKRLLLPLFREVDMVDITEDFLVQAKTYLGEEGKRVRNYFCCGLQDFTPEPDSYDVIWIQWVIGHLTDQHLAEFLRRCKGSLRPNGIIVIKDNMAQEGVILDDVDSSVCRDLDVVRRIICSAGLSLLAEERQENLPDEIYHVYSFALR

## O=C(CCCN1CCC2(CC1)C(=O)NCN2c1ccccc1)c1ccc(F)cc1
[1]
  outcome: inactive
[2]
  Potency: 0.309 µM (active)
[3]
  Potency: inactive
Papain (Carica papaya)
  outcome: inactive

## O=C1c2ccccc2C(=O)C1C(=O)C(c1ccccc1)c1ccccc1
[1]
  outcome: inactive
[2]
  Potency: 19.2 µM (active)
[3]
  Potency: 0.384 µM (active)

## c1ccc2c(c1)sc1ccccc12
[1]
  outcome: inactive
[2]
  Potency: inactive
[3]
  Potency: inactive
[4]
  Potency: inactive
[5]
  activity change, negative = inhibition: -6.22%
[6]
  Potency: inactive

## C[C@]12Cc3cn[nH]c3C[C@@H]1CC[C@@H]1[C@@H]2CC[C@@]2(C)[C@H]1CC[C@]2(C)O
[1]
  outcome: inactive
[2]
  Potency: 1.95 µM (active)
[3]
  Potency: 0.692 µM (active)
[4]
  Potency: inactive
[5]
  activity change, negative = inhibition: -13.6%

## COC1CC(=C(c2cccs2)c2cccs2)C[N+](C)(C)C1 (configuration not stated)
[1]
  outcome: inactive
[2]
  Potency: 0.138 µM (active)
[3]
  Potency: inactive
[4]
  Potency: inactive
[5]
  activity change, negative = inhibition: -29.5%

## CN1C(=O)CCS(=O)(=O)C1c1ccc(Cl)cc1 (configuration not stated)
[1]
  outcome: inactive
[2]
  Potency: inactive
[3]
  Potency: inactive
[4]
  Potency: inactive
[5]
  activity change, negative = inhibition: -18.3% and 4.93%
Papain (Carica papaya)
  outcome: inactive
[6]
  Potency: inactive

## NCCc1ccc(O)cc1
[1]
  outcome: inactive
[2]
  Potency: 13.8 µM (active)
[3]
  Potency: inactive
Papain (Carica papaya)
  outcome: inactive
[6]
  Potency: inactive

## O=C1c2ccccc2C(=O)c2ccccc21
[1]
  outcome: inactive
[2]
  Potency: inactive
[3]
  Potency: inactive
[4]
  Potency: inactive
[5]
  Potency: inactive
[6]
  Potency: inactive

## CCC(C)C(C)(COC(N)=O)COC(N)=O (configuration not stated)
[1]
  outcome: inactive
[2]
  Potency: inactive
[3]
  Potency: inactive
[4]
  Potency: inactive
[5]
  activity change, negative = inhibition: -15.3%
[6]
  Potency: inactive

## O=C(O)CCCc1ccc(N(CCCl)CCCl)cc1
[1]
  outcome: inactive
[2]
  Potency: inactive
[3]
  Potency: inactive
[4]
  Potency: inactive
[6]
  Potency: inactive

## Nc1nc(N)nc(NC2CC2)n1
[1]
  outcome: inactive
[2]
  Potency: inactive
[7]
  Potency: inactive
[3]
  Potency: inactive
[6]
  Potency: inactive

## COc1cc(OC)c(OC)cc1C=O
[1]
  outcome: inactive
[2]
  Potency: inactive
[3]
  Potency: inactive
[6]
  Potency: inactive

## CCN(CCO)CCn1c(Cc2ccccc2)nc2c1c(=O)n(C)c(=O)n2C
[1]
  outcome: inactive
[2]
  Potency: inactive
[3]
  Potency: inactive
[6]
  Potency: inactive

## C#CC(O)(C=CCl)CC (configuration not stated)
[1]
  outcome: inactive
[2]
  Potency: inactive
[3]
  Potency: inactive
[4]
  Potency: inactive
[6]
  Potency: inactive

## COP(=S)(OC)Oc1ccc(SC)c(C)c1
[1]
  outcome: inactive
[2]
  Potency: inactive
[3]
  Potency: 3.89 µM (active)
[4]
  Potency: inactive
[5]
  activity change, negative = inhibition: -16.5%
[6]
  Potency: inactive

## COc1cccc([C@@]2(O)CCCC[C@@H]2CN(C)C)c1
[1]
  outcome: inactive
[2]
  Potency: inactive
[7]
  Potency: inactive
[3]
  Potency: inactive
[6]
  Potency: inactive

## C=C(C)[C@H]1CN[C@H](C(=O)O)[C@H]1CC(=O)O
[1]
  outcome: inactive
[2]
  Potency: inactive
[3]
  Potency: inactive
[4]
  Potency: inactive
[5]
  Potency: inactive
Papain (Carica papaya)
  outcome: inactive
[6]
  Potency: inactive

## CCOC(=O)CC(SP(=S)(OC)OC)C(=O)OCC (configuration not stated)
[1]
  outcome: inactive
[2]
  Potency: 39.9 µM (active) and inactive
[3]
  Potency: 1.3 µM (active) and 1.74 µM (active)
[4]
  Potency: inactive
[5]
  activity change, negative = inhibition: 2.11%
[6]
  Potency: 30.6 µM (active) and inactive

## COc1cccc2c1C(=O)c1c(O)c3c(c(O)c1C2=O)C[C@@](O)(C(=O)CO)CC3OC1CC(N2CCOC(OC)C2)C(O)C(C)O1 (some centres not stated)
[1]
  outcome: inactive
[2]
  Potency: inactive
[3]
  Potency: 3.47 µM (active)
[8]
  Potency: 48.2 nM (active)
[6]
  Potency: 4.7 nM (active)

## Clc1ccccc1N1CCNCC1
[1]
  outcome: inactive
[2]
  Potency: 13.8 µM (active)
[7]
  Potency: inactive
[3]
  Potency: inactive
[6]
  Potency: inactive

## C[C@]12CCC(=O)C=C1CC[C@@H]1[C@@H]2CC[C@@]2(C)[C@H]1CC[C@]2(C)O
[1]
  outcome: inactive
[2]
  Potency: inactive
[3]
  Potency: inactive
[9]
  outcome: inactive
[6]
  Potency: 23700 nM (active)

## CN1C(=O)COc2c(C(=O)NC3CN4CCC3CC4)cc(Cl)cc21 (configuration not stated)
[1]
  outcome: inactive
[2]
  Potency: inactive
[3]
  Potency: inactive
[4]
  Potency: inactive
[5]
  activity change, negative = inhibition: -14.3%
[6]
  Potency: inactive

## COc1c2c(cc3c1OCO3)CCN(C)C2
[1]
  outcome: inactive
[2]
  Potency: 2.45 µM (active)
[3]
  Potency: inactive
[4]
  Potency: inactive
[5]
  activity change, negative = inhibition: -9.9%
[6]
  Potency: inactive

## COP(=S)(OC)Oc1cc(Cl)c(Cl)cc1Cl
[1]
  outcome: inactive
[2]
  Potency: inactive
[3]
  Potency: 6.92 µM (active)
[4]
  Potency: inactive
[5]
  Potency: inactive
[6]
  Potency: inactive

## C[N+]1(CCF)[C@@H]2CC[C@H]1CC(OC(=O)C(O)(c1ccccc1)c1ccccc1)C2 (some centres not stated)
[1]
  outcome: inactive
[2]
  Potency: 15.5 µM (active)
[3]
  Potency: inactive
[4]
  Potency: inactive
[6]
  Potency: inactive

## CC(C)(N)Cc1ccccc1Cl
[1]
  outcome: inactive
[2]
  Potency: 13.8 µM (active)
[3]
  Potency: inactive
[6]
  Potency: inactive

## C[C@@H]1CC2=CC(=O)CC[C@@H]2[C@H]2CC[C@@]3(C)[C@@H](CC[C@]3(C)O)[C@@H]21
[1]
  outcome: inactive
[2]
  Potency: inactive
[3]
  Potency: inactive

## NC1=NC(=O)C(c2ccccc2)O1 (configuration not stated)
[1]
  outcome: inactive
[2]
  Potency: inactive
[3]
  Potency: inactive
[6]
  Potency: inactive

## CC(Cc1ccccc1)N(C)Cc1ccco1 (configuration not stated)
[1]
  outcome: inactive
[2]
  Potency: 2.45 µM (active)
[3]
  Potency: inactive
[6]
  Potency: inactive

## CN1CC[C@]23c4c5ccc(O)c4O[C@H]2[C@@H](O)C=C[C@H]3[C@H]1C5
[1]
  outcome: inactive

## C=CCC1([C@H](C)CCC)C(=O)NC(=O)NC1=O
[1]
  outcome: inactive
[2]
  Potency: inactive
[3]
  Potency: inactive

## Nc1ccc([As](=O)(O)O)cc1
[1]
  outcome: inactive
[2]
  Potency: inactive
[7]
  Potency: inactive
[3]
  Potency: inactive
[4]
  Potency: inactive
[5]
  activity change, negative = inhibition: -1.46%
[6]
  Potency: inactive

## CCc1cc2c(s1)-n1c(C)nnc1CN=C2c1ccccc1Cl
[1]
  outcome: inactive
[2]
  Potency: inactive
[3]
  Potency: inactive
[4]
  Potency: inactive
